Structures are written as SMILES. Out of some 340,000 compounds screened, about 390 (0.11%) were called active. This is one part of a sample in which actives are shown more often than they occur.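 The calls were made as follows: active = inhibition above the mean inhibition of all tested compounds plus 3 SD (cut at about 17% in these data); inactive = the rest.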

The term inhibition denotes the relative decrease from the control value, in per cent.

This test concerns the target Troponin I, cardiac muscle (Homo sapiens) + Troponin T, cardiac muscle (Homo sapiens) + Troponin C, slow skeletal and cardiac muscles (Homo sapiens) (UniProt P19429+P45379+P63316). As to the kind of experiment: calcium desensitizers of cardiac thin filaments – biochemical, IANBD-TnC fluorescence, EC70 calcium, primary screen (AID 493244).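 Also: assay run at fixed EC70 calcium of 1.6 mM.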 The settings on record: IANBD-labeled cardiac RTF, Ca2+ fluorescence; at 7.15 µM; hits give high values.
In the case of `COC1=C[C@@H]2[C@@H]3Cc4ccc(OC)c(O)c4[C@]2(CCN3C)CC1=O`, the inhibition was 19.3% (active).

In the case of `Cc1ccc(-c2nc3ccccc3c(=O)n2-c2ccc(Br)cn2)cc1`, the inhibition is -6.33% (inactive).

Consider `COC(=O)C1=C(c2ccccc2)C[C@@H]2CC[C@H]1N2C(=O)N1CCCCC1`, for which the inhibition is 4.81% (inactive).

In the case of `COc1ccc2c(c1O)-c1cccc3c1[C@@H](C2)N(C)CC3`, the inhibition was 4.82% (inactive).

Turning to `COc1ccc2c(c1)[C@]13CCCCC1C(C2)N(C)CC3` (stereo not given in full), the inhibition was -1.69% (inactive).

The values above are taken from PubChem BioAssay AID493244 (The Scripps Research Institute Molecular Screening Center, 2011).
